Shiga toxin inh: inhibitors of Shiga toxin in Vero cells; Vero cells, Shiga toxin protein synthesis inhibition reporter; inhibition, % at 38.7 µM; 290,000 compounds, 9.2% hits; in the data active = inhibition mostly above about 28%, no sharp cut-off; inactive = mostly below about 43%; also: 0% is about no effect
LASV entry inh: Lassa virus entry inhibition | Lassa virus pseudotype entry inhibition, cell reporter | Potency, µM (highest dose often 37.9 µM), inactives show top-dose activity change, negative = inhibition, usual class: inhibitors | 300,000 compounds, 1.2% hits; calls by dose curve; tested in HEK293 cells; also: potency is read from the fitted curve at half-maximal effect; % is scaled to controls: 0 for no effect and ±100 for the full control effect; nearly all actives have a fitted effect of over 50% in size
Cycloheximide cs: counter-screen hit for Shiga toxin inhibitors, cycloheximide | AID 2314 | max response, % | 300,000 compounds, 12% hits | cell reporter, cycloheximide protein synthesis inhibition counterscreen; in the data active = max response mostly above about 13%, no sharp cut-off; inactive = mostly below about 14%; also: read at 38.3 µM for the half of the compounds with a filed dose; 0% is about no effect
MARV entry inh: blocks Marburg virus binding to or entry into cells; Marburg virus pseudotyped entry inhibition, cell reporter; Potency, µM (doses to about 37.8 µM), for inactives: top-dose activity change, negative = inhibition, actives largely listed as inhibitors; 300,000 compounds, 1.8% hits; calls by dose curve; tested in HEK293 cells; also: potency is read from the fitted curve at half-maximal effect; % is scaled to controls: 0 for no effect and ±100 for the full control effect
Pf growth 48h: P. falciparum growth inhibition at 48 hours (one generation) | P. falciparum luciferase growth in erythrocytes, 48 h | Potency, µM (highest dose often 28.7 µM), inactives show at the highest dose activity change, negative = inhibition, most hits filed as inhibitors | 310,000 compounds, 5.9% hits; also: potency is read from the fitted curve at half-maximal effect; % is scaled to controls: 0 for no effect and ±100 for the full control effect
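Luminescence readout; reporter = integrated firefly luciferase in P. falciparum. RBC culture at 2% hematocrit, 0.1% parasitemia final, 37 C/5% CO2; decreased signal taken as growth inhibition.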
Pf growth 96h: P. falciparum growth inhibition at 96 hour, primary screen for plastid delayed-death inhibitors; P. falciparum luciferase reporter growth, 96 h; Potency, µM (series often up to 28.7 µM), inactives show at the highest dose activity change, negative = inhibition, actives largely listed as inhibitors; 320,000 compounds, 6.9% hits; AID 504834; also: potency is read from the fitted curve at half-maximal effect; % is scaled to controls: 0 for no effect and ±100 for the full control effect
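Compounds incubated with erythrocytes infected by luciferase-expressing P. falciparum (2% hematocrit, 0.05% parasitemia final) for 96 hours, 37 C in 5% CO2. Growth inhibition scored as decreased luciferase luminescence.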
* marks the source's active call; other numbers are inactive results; ? = inconclusive; / = not tested or not shown; [ ] = remark or other dose. Most compounds without a hit are left out; they make up all but 19% or so of the library. Unless noted, calls follow the shape of the dose curve; as a rule, active = well fitted inhibition curve with a large enough effect; inconclusive = small, poorly fitted or top-dose-only effect, or another doubt; inactive = no such curve, though single readings can be large or run the other way.

SMILES	Shiga toxin inh	LASV entry inh	Cycloheximide cs	MARV entry inh	Pf growth 48h	Pf growth 96h
Cc1ccc(C(=O)NCCN2CCOCC2)cc1	20.0	?	13.1*	23.6%	26.6%	33.1%
Cc1ccc(OCCn2c(=O)n(C)c3ccccc32)cc1	104.5*	5.7%	42.3*	?	66.3%	364.1%
CCn1c(SCC(=O)Nc2cc(C)ccc2F)nnc1-c1ccccc1O	/	-0.5%[46.1 µM]	/	?	/	/
COC(=O)CCC(=O)Nc1cccc([N+](=O)[O-])c1	-8.3	3.3%	2.0	4.0%	14.0%	11.7µM*
CCOC(=O)c1cc(-c2ccc3c(c2)OCO3)nc2onc(C)c12	-3.9	12.8%	-3.0	2.8%	2.2%	?
O=C(CSc1nnnn1-c1ccc2c(c1)OCCO2)Nc1nc2c(s1)CCCC2	19.6	-2.6%	1.4	-10.3%	-24.7%	?
COc1ccc(CNC(=O)COC(=O)[C@@H]2CCCN2C(=O)c2cccs2)cc1	/	-21.2%[46.1 µM]	/	-2.0%[46.1 µM]	/	/
CC(C)OCCCN1CN(S(=O)(=O)c2ccc(Cl)cc2)c2nc3ccccc3nc21	11.3	-1.7%	17.5*	-13.2%	?	?
COc1ccc(/C=N/NC(=O)CN2CCSCC2)cc1C	26.4	11.8%	17.5*	24.2%	16.5%	6.8%
COc1ccc2c(Cl)c(C(=O)N/N=C/c3ccncc3)sc2c1	23.6	-24.7%	17.4	-18.6%[46.1 µM]	-10.7%	22.0%
CCOC(=O)c1oc2nc(CC(C)C)c3c(c2c1N)CCCC3	-5.4	?	5.7	?	?	?
Cc1cccc(C(=O)NCC(=O)NNC(=O)c2ccccc2O)c1	/	17.1%	/	-7.5%[46.1 µM]	5.9%	31.3%
Cn1c(N)c(C(=O)COC(=O)c2ccccn2)c(=O)n(C)c1=O	-19.9	6.5%	-1.5	-8.9%[14.2 µM]	26.8%	-1.5%
O=C(Nc1ccccc1N1CCCCC1)c1ncoc1-c1ccc(F)cc1	1.9	5.4%	-0.6	?	3.29µM*	/
CCOC(=O)CCCCCN1C(=O)c2cccc3cccc(c23)C1=O	8.2	/	-0.8	/	33.7%	6.57µM*
Cc1ccc(C(=O)Nc2ncc(C)s2)o1	49.8	?	35.2*	5.2%	/	218.4%
CCCN(CC(=O)Nc1ccccc1C)C(=O)c1ccc(N2CCCC(C)C2)c([N+](=O)[O-])c1 (stereo unspecified)	/	-17.8%	/	-18.0%[46.1 µM]	/	/
CCOc1ccccc1NC(=O)C(OC(=O)c1ccccc1)c1ccccc1 (stereo unspecified)	10.0	1.8%	-3.9	-2.4%	-16.8%	?
CNc1nc(Cl)nc(Nc2ccccc2)n1	45.2*	?	40.3*	?	0.0%	?
COc1ccc(C)cc1Nc1n[n+](-c2ccccc2)c(-c2ccc(N(C)C)cc2)s1	12.4	/	2.1	/	2.62µM*	2.08µM*
Cc1ccc(N(C(C)C(=O)NCc2ccncc2)S(C)(=O)=O)cc1C (stereo unspecified)	-15.5	3.0%	0.7	6.4%[46.1 µM]	5.3%	5.1%
O=C(c1sccc1Br)N1CCN(Cc2ccc3c(c2)OCO3)CC1	6.1	-2.7%[46.1 µM]	10.7	-18.5%[46.1 µM]	0.9%	16.4%
CCOC(=O)c1c(S(=O)(=O)NCCc2ccccc2)c(C)n(C)c1C	-3.6	/	15.3	/	-26.7%	?
CCN(CCNC(=O)Nc1ccc(Cl)cc1)c1ccccc1	8.2	15.8µM*	16.7	?	?	188.6%
N/C(=N\N=C\c1ccc(Cl)cc1)N/N=C/c1ccc(Cl)cc1	/	/	/	/	0.757µM*	0.849µM*
SMILES	Shiga toxin inh	LASV entry inh	Cycloheximide cs	MARV entry inh	Pf growth 48h	Pf growth 96h
CCCNC(=O)C(=O)NCCC1=CCCCC1	14.8	-3.9%	15.1	?	1.6%	6.1%
CCOC(=O)Cn1nc(-c2ccccc2)nc1-c1ccccc1	27.3	3.6%	26.1*	-18.6%	43.3%	/
Cc1cc(C(=O)NCCC2=CCCCC2)c(C)o1	117.2*	?	38.9*	14.6µM*	201.7%	?
COc1ccc2[nH]c(CN3CCC(n4nccc4NC(=O)C4CC4)CC3)c(C)c2c1	2.0	-22.8%	-1.8	?	35.0%	?
CC(C)Cc1cc(C(=O)NCCN2CCOCC2)no1	1.8	/	-1.1	/	20.2%	35.9%
COc1cccc(OCc2cc(C(=O)NCc3ccc4c(c3)OCO4)no2)c1	47.9*	/	43.7*	/	19.8%	85.6%
Oc1ccc(CN2CCc3ccccc3C2)c2cccnc12	-7.0	2.59µM*	13.2	3.26µM*	?	3.7µM*

Screening data as filed in PubChem.
